Test results reported in PubChem BioAssay (NCI).
The panel holds about 83,000 compounds, 20% with a hit somewhere; the sample as a whole holds those more often.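 96-well plates, one dose, 48 hours. Percent growth reported; active if below 10.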 Active and inactive are the calls of the source.

Key:
Experiment in all cases: NCI-60 one-dose screen, 48 h (100 = growth as untreated, 0 = no growth, -100 = all killed)
Conditions in all cases: 10 µM unless noted
SR leukemia = tested on: SR leukemia
RPMI-8226 leukemia = tested on: RPMI-8226 leukemia
OVCAR-8 ovarian = tested on: OVCAR-8 ovarian
OVCAR-5 ovarian = tested on: OVCAR-5 ovarian
OVCAR-4 ovarian = tested on: OVCAR-4 ovarian
SK-OV-3 ovarian = tested on: SK-OV-3 ovarian
IGROV1 ovarian = tested on: IGROV1 ovarian
OVCAR-3 ovarian = tested on: OVCAR-3 ovarian
HS 578T breast = tested on: HS 578T breast
NCI/ADR-RES ovarian = tested on: NCI/ADR-RES ovarian
T-47D breast = tested on: T-47D breast
BT-549 breast = tested on: BT-549 breast
MDA-MB-435 melanoma = tested on: MDA-MB-435 melanoma
SW-620 colon = tested on: SW-620 colon
MCF7 breast = tested on: MCF7 breast
HCT-116 colon = tested on: HCT-116 colon
HCC-2998 colon = tested on: HCC-2998 colon
KM12 colon = tested on: KM12 colon
MDA-MB-468 breast = tested on: MDA-MB-468 breast

Measured: growth

CS(=O)(=O)Nc1cccc(-n2cnc3cc(-c4ccc(O)cc4)ccc32)c1
inactive: SR leukemia 32.1% | RPMI-8226 leukemia 27.2% | OVCAR-8 ovarian 30.8% | OVCAR-5 ovarian 56% | OVCAR-4 ovarian 67.1% | SK-OV-3 ovarian 35.6% | IGROV1 ovarian 57.7% | OVCAR-3 ovarian 30.7% | HS 578T breast 40.8% | NCI/ADR-RES ovarian 29.8% | T-47D breast 49.1% | BT-549 breast 49.9% | SW-620 colon 46.2% | MCF7 breast 23.6% | HCT-116 colon 33.5% | HCC-2998 colon 63.9% | KM12 colon 26.6%
active: MDA-MB-435 melanoma -37.6% | MDA-MB-468 breast 6.92%

COc1ccc(NC(=O)NN2C(=O)c3ccccc3N(C)C2c2ccc(OC)cc2)cc1 (stereo not given)
inactive: SR leukemia 88.4% | RPMI-8226 leukemia 99.1% | OVCAR-8 ovarian 103% | OVCAR-5 ovarian 107% | OVCAR-4 ovarian 96.7% | SK-OV-3 ovarian 101% | IGROV1 ovarian 108% | OVCAR-3 ovarian 89.8% | HS 578T breast 101% | NCI/ADR-RES ovarian 92.2% | T-47D breast 97.1% | BT-549 breast 29.9% | MDA-MB-435 melanoma 103% | SW-620 colon 100% | MCF7 breast 94.9% | HCT-116 colon 59.4% | HCC-2998 colon 113% | KM12 colon 101% | MDA-MB-468 breast 102%

O=C(N/N=C/c1occc1Br)c1[nH]c2ccc(Br)cc2c1-c1ccccc1
active: SR leukemia -9.6% | RPMI-8226 leukemia -4.48% | OVCAR-8 ovarian -51.7% | OVCAR-5 ovarian -99.8% | OVCAR-4 ovarian -87% | SK-OV-3 ovarian -85.3% | IGROV1 ovarian -92.8% | OVCAR-3 ovarian -73.7% | HS 578T breast -28.4% | NCI/ADR-RES ovarian -53.5% | T-47D breast -77% | BT-549 breast -89.4% | MDA-MB-435 melanoma -90.4% | SW-620 colon -86.3% | MCF7 breast -66.9% | HCT-116 colon -74.5% | HCC-2998 colon -89.6% | KM12 colon -46.6% | MDA-MB-468 breast -75.1%

Cc1ccc(S(=O)(=O)N(CCn2ccnc2[N+](=O)[O-])CCn2ccnc2[N+](=O)[O-])cc1
inactive: SR leukemia 94.2% | RPMI-8226 leukemia 102% | OVCAR-8 ovarian 101% | OVCAR-5 ovarian 103% | OVCAR-4 ovarian 107% | SK-OV-3 ovarian 109% | IGROV1 ovarian 109% | OVCAR-3 ovarian 124% | HS 578T breast 103% | NCI/ADR-RES ovarian 104% | T-47D breast 100% | BT-549 breast 119% | MDA-MB-435 melanoma 98.7% | SW-620 colon 100% | MCF7 breast 100% | HCT-116 colon 102% | HCC-2998 colon 114% | KM12 colon 105% | MDA-MB-468 breast 96.4%

COc1ccc2[nH]c(=O)cc(-n3ncc(C(=O)/C=C/c4cc(OC)c(OC)c(OC)c4)c3C)c2c1
inactive: OVCAR-8 ovarian 14.5% | OVCAR-4 ovarian 36.5% | HS 578T breast 57.3%
active: SR leukemia -11.8% | RPMI-8226 leukemia -45.2% | OVCAR-5 ovarian -26.3% | SK-OV-3 ovarian 6.3% | IGROV1 ovarian -0.815% | OVCAR-3 ovarian -34.6% | NCI/ADR-RES ovarian 7.59% | T-47D breast 5.38% | BT-549 breast -57.2% | MDA-MB-435 melanoma 1.51% | SW-620 colon -51.9% | MCF7 breast 1.39% | HCT-116 colon -52.9% | HCC-2998 colon -93.9% | KM12 colon -37.2% | MDA-MB-468 breast -71.1%

COc1ccccc1Nc1nnc(-c2c[nH]c3ccccc23)o1
active: SR leukemia 1.74% | RPMI-8226 leukemia -12.4% | HS 578T breast 9.82% | NCI/ADR-RES ovarian -35.9% | MDA-MB-435 melanoma -40.8% | HCC-2998 colon 7.55% | KM12 colon 2.26% | MDA-MB-468 breast -25.4%
inactive: OVCAR-8 ovarian 11.8% | OVCAR-5 ovarian 32.1% | OVCAR-4 ovarian 64.3% | SK-OV-3 ovarian 15.4% | IGROV1 ovarian 16.8% | OVCAR-3 ovarian 12.9% | T-47D breast 16.6% | BT-549 breast 39.7% | SW-620 colon 40.9% | MCF7 breast 10.6% | HCT-116 colon 12.5%

CCCSc1nnc(-c2sc3nc4ccccc4n3c2C)o1
inactive: SR leukemia 107% | RPMI-8226 leukemia 97.7% | OVCAR-8 ovarian 107% | OVCAR-5 ovarian 111% | OVCAR-4 ovarian 104% | SK-OV-3 ovarian 121% | IGROV1 ovarian 107% | OVCAR-3 ovarian 117% | HS 578T breast 109% | NCI/ADR-RES ovarian 98.7% | T-47D breast 102% | BT-549 breast 157% | MDA-MB-435 melanoma 105% | SW-620 colon 108% | MCF7 breast 90.3% | HCT-116 colon 106% | HCC-2998 colon 112% | KM12 colon 101% | MDA-MB-468 breast 88.9%

O=C(Nc1ccc(-c2ccc3c(c2)NC(=O)/C3=C\c2ccc[nH]2)cc1)Nc1ccc(Cl)c(Cl)c1
inactive: SR leukemia 16% | RPMI-8226 leukemia 41.1% | OVCAR-8 ovarian 55.6% | OVCAR-5 ovarian 67.9% | OVCAR-4 ovarian 37.6% | SK-OV-3 ovarian 94.7% | IGROV1 ovarian 65.7% | OVCAR-3 ovarian 12.9% | HS 578T breast 45.9% | NCI/ADR-RES ovarian 51.4% | T-47D breast 18.8% | BT-549 breast 40.5% | MDA-MB-435 melanoma 62.6% | SW-620 colon 16.7% | HCT-116 colon 35.3% | HCC-2998 colon 83.5%
active: MCF7 breast 9.81% | KM12 colon 8.6% | MDA-MB-468 breast -16.8%

Clc1ccc2c(NCCNC34CC5CC(CC(C5)C3)C4)ccnc2c1
active: SR leukemia -35.2% | RPMI-8226 leukemia 0.134% | OVCAR-8 ovarian -63.4% | OVCAR-5 ovarian -37.1% | OVCAR-4 ovarian -57.3% | SK-OV-3 ovarian -83.1% | IGROV1 ovarian -55.6% | OVCAR-3 ovarian -52.4% | HS 578T breast -45.4% | NCI/ADR-RES ovarian -71.3% | T-47D breast -47.2% | BT-549 breast -86.5% | MDA-MB-435 melanoma -72.3% | SW-620 colon -47.1% | MCF7 breast -78.7% | HCT-116 colon -40.1% | HCC-2998 colon -89.5% | KM12 colon -96.8% | MDA-MB-468 breast -92.3%

COc1ccc(N=Nc2c(N)nn3c(-c4ccc(OC)c(OC)c4)ccnc23)cc1
active: HCC-2998 colon -35.9%
inactive: SR leukemia 77.7% | RPMI-8226 leukemia 65.6% | OVCAR-8 ovarian 78.8% | OVCAR-5 ovarian 87.1% | OVCAR-4 ovarian 95.5% | SK-OV-3 ovarian 56.4% | IGROV1 ovarian 95.4% | OVCAR-3 ovarian 109% | HS 578T breast 98.4% | NCI/ADR-RES ovarian 79.2% | T-47D breast 62% | BT-549 breast 65.6% | MDA-MB-435 melanoma 81.9% | SW-620 colon 95.2% | MCF7 breast 84.9% | HCT-116 colon 72.5% | KM12 colon 97.9% | MDA-MB-468 breast 80.2%

O=C(NNC(=O)c1ccc(OCc2nc3ccc(Cl)cc3[nH]2)cc1)Nc1ccc(Cl)c(Cl)c1
inactive: SR leukemia 69.3% | RPMI-8226 leukemia 102% | OVCAR-8 ovarian 24% | OVCAR-5 ovarian 83.8% | OVCAR-4 ovarian 64.5% | SK-OV-3 ovarian 77.1% | IGROV1 ovarian 84.5% | OVCAR-3 ovarian 82.7% | HS 578T breast 81.9% | NCI/ADR-RES ovarian 94.1% | BT-549 breast 119% | MDA-MB-435 melanoma 26.7% | SW-620 colon 47% | MCF7 breast 37.7% | HCT-116 colon 26.1% | HCC-2998 colon 70.1% | KM12 colon 33.8%
active: T-47D breast -1.89% | MDA-MB-468 breast -14.8%

Nc1nc2cc(-c3ccc4ncnc(NCc5ccccc5)c4c3)ccc2o1
inactive: RPMI-8226 leukemia 10.6% | OVCAR-5 ovarian 22.1% | MDA-MB-435 melanoma 16.7% | SW-620 colon 24.1% | HCC-2998 colon 40.3% | KM12 colon 25.4%
active: SR leukemia -44.9% | OVCAR-8 ovarian 2.26% | OVCAR-4 ovarian -75.2% | SK-OV-3 ovarian -5.93% | IGROV1 ovarian -68.5% | OVCAR-3 ovarian -31.5% | HS 578T breast -34.8% | NCI/ADR-RES ovarian 2.3% | T-47D breast -53.6% | BT-549 breast -10.8% | MCF7 breast -25.6% | HCT-116 colon -20% | MDA-MB-468 breast -47.5%

Cc1cc(C(NC(=O)CCCCCNc2cccc3c2C(=O)N(C2CCC(=O)CC2=O)C3=O)c2cccc(N(C)C)c2)c(O)c2ncccc12 (stereo not given)
active: OVCAR-8 ovarian 2.18% | SK-OV-3 ovarian -2.15% | IGROV1 ovarian 1.63% | T-47D breast 4.11% | BT-549 breast -8.92% | MDA-MB-468 breast -24.4%
inactive: SR leukemia 25.3% | RPMI-8226 leukemia 15.6% | OVCAR-5 ovarian 38.1% | OVCAR-4 ovarian 33.2% | OVCAR-3 ovarian 16.3% | HS 578T breast 19.6% | NCI/ADR-RES ovarian 50.6% | MDA-MB-435 melanoma 36.1% | SW-620 colon 23.7% | MCF7 breast 10.9% | HCT-116 colon 13.8% | HCC-2998 colon 14.6% | KM12 colon 15.3%

O=C(c1ccc(Cl)cc1)C1[C@H](c2ccccc2Cl)[C@@H](c2ccccc2)NC12C(=O)Nc1ccc(Br)cc12 (stereo not given in full)
active: SR leukemia -54.4% | RPMI-8226 leukemia 2.44% | OVCAR-8 ovarian -76.9% | OVCAR-5 ovarian -91.5% | OVCAR-4 ovarian -33.3% | SK-OV-3 ovarian -7.68% | IGROV1 ovarian -59.8% | OVCAR-3 ovarian -48.3% | HS 578T breast -36% | NCI/ADR-RES ovarian -87% | T-47D breast -83.4% | BT-549 breast -95.1% | MDA-MB-435 melanoma -93.4% | SW-620 colon -84.1% | MCF7 breast -48.7% | HCT-116 colon -98.9% | HCC-2998 colon -94.2% | KM12 colon -51.8% | MDA-MB-468 breast -83.2%

Cc1ccc(C2CC(c3ccc(S(=O)(=O)NCCNc4nc(N(C)C)nc(N5CCOCC5)n4)cc3)=Nc3c(N)nc(N)nc3N2)cc1 (stereo not given)
active: SR leukemia 1.45%
inactive: RPMI-8226 leukemia 23.4% | OVCAR-8 ovarian 56.3% | OVCAR-5 ovarian 90% | OVCAR-4 ovarian 55.7% | SK-OV-3 ovarian 77.2% | IGROV1 ovarian 50.2% | OVCAR-3 ovarian 64.9% | HS 578T breast 47.8% | NCI/ADR-RES ovarian 89.3% | T-47D breast 43.8% | BT-549 breast 35.2% | MDA-MB-435 melanoma 63.6% | SW-620 colon 81.2% | MCF7 breast 27.6% | HCT-116 colon 38.7% | HCC-2998 colon 47.9% | KM12 colon 47.9% | MDA-MB-468 breast 24.2%
